Results as given in PubChem BioAssay AID463173 (ICCB-Longwood Screening Facility, Harvard Medical School, 2010).
Hit rate of the full screen: of about 52,000 compounds, about 4,300 (8.3%) were called active. This is one part of a sample in which actives are shown more often than they occur. Cut-off read from the data, not from the text of the source: active = survival mostly below about 52% (no sharp cut-off); inactive = mostly above about 56%.

These compounds were tested on DeltatarO mutant (assay: growth inhibition of S. aureus wild type versus tarO mutant, primary screen, teichoic acid synthesis inhibitors, RN4220, OD600 (AID 463173)). Settings: OD600, 18 h, active compounds read low, screened at 18.75 µg/mL (by protocol).
For CCOc1cccc2cc(-c3cn4c(n3)sc3ccccc34)c(=O)oc12, the survival was 72% (inactive).
For CCOC(=O)C1CCCN(C(=O)c2cc3c(=O)n(C)c4ccccc4c3s2)C1 (centres undefined), the survival was 44% (active).
With Cc1nc2nc(SCc3c(F)cccc3Cl)nn2c(C)c1Cc1ccccc1 the survival was 66% (inactive).
O=C(COCc1cc(-c2ccc3c(c2)OCO3)on1)NCc1ccc(F)cc1 was tested, and the survival was 85% (inactive).
With Cc1cccc(-n2cnc3cc(C(=O)NCc4ccccc4Cl)ccc32)c1 the survival was 72% (inactive).
With COc1ccccc1CNC(=O)C1CCCN(S(=O)(=O)c2ccc3c(c2)CCCN3C(C)=O)C1 (centres undefined) the survival was 52% (active).
For COc1ccc(N(CC(=O)N2CCN(c3ccc(F)cc3)CC2)S(=O)(=O)c2c(C)n[nH]c2C)cc1, the survival was 70% (inactive).
For CCCOc1cccc(C(=O)N(Cc2ccc(C)o2)C2CCS(=O)(=O)C2)c1 (centres undefined), the survival was 90% (inactive).
CC(=O)OC(COCc1ccccc1)Cn1cnc2ccccc21 (centres undefined) was tested, and the survival was 69% (inactive).
With CN(Cc1ccco1)S(=O)(=O)c1nnc(NC(=O)c2cccc(Cl)c2)s1 the survival was 5% (active).
CCOc1ccc(C2CC(=O)Nc3cc4c(cc32)OCO4)cc1OC (centres undefined) was tested, and the survival was 120% (inactive).
In the case of Cc1ccc(-c2ccc(=O)n(CC(=O)NCCc3ccccc3)n2)cc1, the survival is reported as 57% (inactive).
In the case of COc1ccc(-c2nsc(NC(=O)C(C)Oc3ccc(Cl)c(C)c3)n2)cc1 (centres undefined), the survival is reported as 45% (active).
With COc1cccc(-n2c(=O)c3sc4ccccc4c3n(CC(=O)Nc3ccccc3C)c2=O)c1 the survival was 74% (inactive).
For O=C(COc1ccccc1Cl)NCC1(N2CCOCC2)CCCCC1, the survival was 106% (inactive).
In the case of O=C(COc1ccccc1[N+](=O)[O-])Nc1ccc(-c2nc3ccccc3s2)cc1, the survival is reported as 63% (inactive).
In the case of O=C(O)c1ccccc1C(=O)Nc1cccnc1, the survival is reported as 89% (inactive).
In the case of Cc1ccc(-c2nc3cc(Cl)ccc3o2)cc1NC(=O)COc1ccc(F)cc1, the survival is reported as 53% (inactive).
For COC(=O)c1cccc(Nc2c(-c3ccc(OC)cc3)nc3nc[nH]n23)c1, the survival was 64% (inactive).
For COc1ccccc1CNS(=O)(=O)c1cc(-c2cc(C)no2)ccc1C, the survival was 102% (inactive).
For Cc1ccccc1Nc1c(-c2ccco2)nc2c(C)cccn12, the survival was 25% (active).
In the case of O=C(c1ccc2c(c1)N(Cc1ccc(F)cc1)C(=O)c1ccccc1S2(=O)=O)N1CCCCCC1, the survival is reported as 71% (inactive).
In the case of CC(NC(=O)C1CCN(c2nc3ccccc3nc2C(F)(F)F)CC1)c1ccccc1 (centres undefined), the survival is reported as 37% (active).
OC(CNCc1ccccn1)COc1ccc(OCC(O)CNCc2ccccn2)cc1 (centres undefined) was tested, and the survival was 96% (inactive).
With COc1ccc(C(=O)Nc2ccc(-c3nnc4n3CCCCC4)cc2)cc1OC the survival was 57% (inactive).
For COc1ccc(CNC(=O)c2ccc(CN3C(=O)C(C)=C(c4ccc(C)cc4)S3(=O)=O)cc2)cc1, the survival was 89% (inactive).
With CCOc1ccc(N2CC(c3nc4ccccc4n3CCCOc3ccccc3)CC2=O)cc1 (centres undefined) the survival was 51% (inactive).
With COc1ccc(NC2SC(=O)N(c3ccccc3)C2=O)cc1 (centres undefined) the survival was 105% (inactive).
CN1C(C(=O)Nc2ccc(F)cc2F)=CC(c2cccs2)=NS1(=O)=O was tested, and the survival was 99% (inactive).
With Cc1ccc(S(=O)(=O)c2cc3cc(C(=O)Nc4ccc(C)cc4C)ccc3oc2=O)cc1 the survival was 89% (inactive).
Cc1ccc(C(=O)c2oc3ccccc3c2NC(=O)COc2ccc(C(C)C)cc2)cc1 was tested, and the survival was 73% (inactive).
CCC1CCCCN1S(=O)(=O)c1cc2c(cc1C)NC(=O)CO2 (centres undefined) was tested, and the survival was 105% (inactive).
CCc1ccc(-c2nn(CC(=O)NCc3ccccc3)c3c2cnc2ccc(F)cc23)cc1 was tested, and the survival was 92% (inactive).
CCOc1ccccc1CNC(=O)CN1C(=O)CCn2nc(-c3cn(C)c4ccccc34)cc21 was tested, and the survival was 66% (inactive).
In the case of COc1ccc(CNC(=O)CN2C(=O)CCn3nc(-c4cn(C)c5ccccc45)cc32)cc1, the survival is reported as 96% (inactive).
For CCOc1ccc(CNC(=O)CN2C(=O)CCn3nc(-c4cn(C)c5ccccc45)cc32)cc1OC, the survival was -4% (active).
CCc1ccccc1NC(=O)CSc1nnc(-c2ccc(OC)cc2)s1 was tested, and the survival was 80% (inactive).
With Cc1ccc(C(=O)Nc2ccc3nc(SCC(=O)N4CCCc5ccccc54)sc3c2)cc1 the survival was 80% (inactive).
With CCOc1ccc(CNc2cc(C)nc3nc(-c4cccc(C)c4)nn23)cc1OC the survival was 95% (inactive).
For CCCCN(CC)CCCNC(=O)CN1C(=O)CSc2ccc(S(=O)(=O)N3CCOCC3)cc21, the survival was 97% (inactive).
With Cc1ccc(CN2CCC(CNC(=O)Nc3ccccc3F)CC2)cc1 the survival was 113% (inactive).
O=C(NCC1CCN(Cc2ccccc2F)CC1)Nc1ccc(F)c(Cl)c1 was tested, and the survival was 100% (inactive).
With O=C(NCC1CCN(Cc2cccc(Cl)c2)CC1)Nc1cc(Cl)ccc1Cl the survival was 17% (active).
For O=C(NCC1CCN(Cc2cccc(Cl)c2)CC1)Nc1ccc(F)c(Cl)c1, the survival was 55% (inactive).
With Cc1ccc(NC(=O)NCC2CCN(Cc3cccc(Cl)c3)CC2)cc1Cl the survival was -5% (active).
For Cc1ccc(CN2CCC(CNC(=O)Nc3cccc(Cl)c3C)C2)cc1 (centres undefined), the survival was 75% (inactive).
For COc1ccc(Cn2ccnc2SCC(=O)Nc2ccc3c(c2)OCCO3)cc1, the survival was 94% (inactive).
CCCCN(CC)C(=O)c1cc2c(=O)n3ccccc3nc2n1C was tested, and the survival was 50% (inactive).
In the case of CCCCc1ccc(NC(=O)c2cc3c(=O)n4ccccc4nc3s2)cc1, the survival is reported as 89% (inactive).
For CCCCN(CCCC)C(=O)c1cc2c(=O)n3ccccc3nc2s1, the survival was 39% (active).
In the case of CCCN(CCC)C(=O)c1cc2c(=O)n3cccc(C)c3nc2s1, the survival is reported as 56% (inactive).
In the case of Cc1cccn2c(=O)c3cc(C(=O)NC(C)C)n(C)c3nc12, the survival is reported as 53% (active).
CCOC(=O)CNC(=O)c1cc2c(=O)n3cccc(C)c3nc2n1C was tested, and the survival was 102% (inactive).
With Cc1cccn2c(=O)c3cc(C(=O)NC(C)(C)C)n(C)c3nc12 the survival was 61% (inactive).
For CCCCN(CC)C(=O)c1cc2c(=O)n3cccc(C)c3nc2n1C, the survival was 56% (active).
CCCN(CCC)C(=O)c1cc2c(=O)n3cccc(C)c3nc2n1C was tested, and the survival was 62% (inactive).
With CCCCN(CCCC)C(=O)c1cc2c(=O)n3cccc(C)c3nc2s1 the survival was -13% (active).
In the case of CCCCN(CC)C(=O)c1cc2c(=O)n3cccc(C)c3nc2s1, the survival is reported as 54% (inactive).
In the case of O=C(NCc1ccc(F)cc1)c1cc2c(=O)n3ccccc3nc2s1, the survival is reported as 140% (inactive).
